The results in this text go back to the supplement of paper PMC6555819.

The subject of the experiment is VDR:RXRa (NR concentration 270 nM, RXRa partner concentration 90 nM). The experiment can be described thus: PBM binding z-score (relative to random genomic background probes); higher = stronger binding; sequences stand for … in GC…GCGATTGACAGCGTAGAATGAAGG
The procedure: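 Protein-binding microarray (Agilent 4x180K custom design, double-stranded 60-nt probes: 5' GC cap, 34-nt variable region, 24-nt constant primer region; full probe sequence given). Purified or IVT nuclear receptor:RXRα heterodimers (3:1 NR:RXRα, mostly 270:90 nM) or homodimers were incubated for 1 h in PBS with 2% milk and no ligand, then detected with Alexa488 antibodies. Fluorescence from o1-orientation probes (~5 replicates averaged) was converted to z-scores against 500 random hg19 background probes. Variable regions are seed direct-repeat (DR0–DR5) sites, all their single-nucleotide variants and half-site ablations.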
CGCCCAAGGTCAAAGGTCAGTGAAGAGATGACGG returned a PBM binding z-score of 6.61.
The sequence TGAATGAGGTTAAAGATCAGGGATCGTGGCGTCG came in with a PBM binding z-score of 1.85.
For CCTCGGAGGATAGAAGGTCAGAGCTGTCCGCTTT the value was 0.755; for ACTATTAGTTGACTTAGGGCAACCTATACGACGC, 0.406.
For CGAACGAGGGCATGAGTTGATGGCAAATGCCGAT the value was 1.34; for TCGAGTAGGGTAGGGGCATTCAGAATGGCGTCGA, 0.426.
For CGAACTATGTCATCCAGGACAGTGAATACATTGA the value was 1.05; for AGAACGAGGGCACGCTCAGTTGATAGCAGAGTAG, 1.4; for CCGACTGGGGCAAGGTTACCAGAACGCACAGCCA, 0.0138.
CCAGACAGGCGAGAAGGTAACTCAGCCTCGATTA showed a PBM binding z-score of -0.665.
The figure for CCAGACAGGTGATAGGTAACTCAGTCTGGTACGC is -0.0769; for TCTATTAGTTGAAGGGCGACCGACGAGTCCGTTT it is 0.925; for ACTAGCAGGCCAAGCGTCACTCAAGATTAGTCCG it is -0.477.
The figure for TCATATAGGTAAAAGGTGAAAGGCGGTGTGGTAA is 1.39.
The figure for ATATGTAGGTTAGCTGGGGTCATTCGGACTAGGC is 6.4; for CCTTCTGGGCCAAAGGTCATTGATTCCAATGCTC it is 4.59; for CCAGACAGGTGAGGAGGTAACTCAGCCTCGATTA it is 0.00298.
Take GGACCGAGGGCATTCGAGTTGATAGCATGGCGAT: the PBM binding z-score was determined as 3.66.
For CTACCAAGGTGAACAAGGTCGTAGATTACTATTC the value was 5.56; for CGTCAAAGTTTAAGGTAACGTAACAGAAAGCAGC, 0.3.
The figure for AGAACGAGGGCACGCTGAGTTGATAGTAGAGTAG is 2.38; for CCGACTGGGGCAAACGTTACCATACTCAGTACGA it is -0.23.
The figure for ATCTCTAGGTATAGATAGTTCAGTGAATGCAAAT is 0.666; for ACAGACAGGTGAGGAAGGTAACTCAGGCTATCAT it is 0.159; for TATCCTAGGTCATGCGGGCCAGTATAGTGTCGGC it is 3.5.
Regarding ATCGAAAGGTCGAGAGGTGAGTATACAGAAAGGC, the PBM binding z-score was 2.73.
For TCATATAGGGAAAAGGTGAAAGTCGGTGTGGTAA the value was 1.29; for GCTATTTGTTGAAAGGGCAACCGAATGATTCTCG, 0.521; for TCTAGTTGGTCAAAGGTCACCCACTCGAAATGCG, 5.09.
The figure for CAAACTAGGTCACGAAAGGTCACAGTCGAATGAC is 6.75.
For GCGACTGGGGCAAAGCAGGCTACCATAAGGTTGG the value was -0.662; for GGAACGGGGGCAAAGTTGATAGCATCTGTCGACG, 3.25; for CGAACTAGGTCAAGGACTGTGAATCTCCGCACGC, 1.17.
In the case of TTACCAAGGTGATGGTCGTTGATCCCTCTGTAGA, the PBM binding z-score was -0.193.
The figure for AGCGAAAGGTCGACGAGGTGAGTATACACCGTTT is 5.23; for GCGACTGGGGCAAAGAAGGTTACCATAAGGTTGG it is 0.733; for CCTTACGGGTTACGAGGTTATAGCACGACGAGCG it is 2.36.
For TGAATGAGGTTAAAGATCAGGGAACGTGGCGTCG the value was 1.99.
The figure for TCGAGCAGGTTAGGGGCATTCAGAATGGCGTCGA is 0.187; for GCGACTGGGGCAAAGCAGGTTGCCATAAGGTTGG it is -0.612.
